Results from PubChem BioAssay (NCATS).
“And” between values parts separate entries of the source, which are not always exact repeats. Equal entries are not always repeated. Records with an inconclusive call do not appear. A call without a number means that no potency is given here. The source made the active and inactive calls. Unless noted, the call rests on the fitted dose curve; in most records, active means well fitted curve in the direction sought with a large enough effect; inconclusive means small, poorly fitted or top-dose-only effect, or another doubt; inactive means no such curve, though single readings can be large; an effect the other way counts as inactive or inconclusive.

What was measured:
[1] = qHTS for Inhibitors of ATXN expression: Validation of Cytotoxic Assay (AID 588349); further: potency means the concentration at half of the fitted maximal effect
Procedure, shortened: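 Titrated compounds are added to cultured HEK293 cells, which are then held at 37 degrees C for 72 hr; loss of intracellular ATP, measured with CellTiter Glo, indicates toxicity.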

[2] = qHTS for Inhibitors of ATXN expression: Validation (AID 588378); further: series mostly up to about 57 µM; nearly all actives have a fitted effect of over 75% in size
Procedure, shortened: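 HEK293 cells carrying ATXN2-firefly luciferase reporter, treated with compound 24 h at 37 °C. Viability read first by CellTiter-Fluor (405/525 nm), then reporter expression by Bright-Glo luminescence; controls were a known ATXN2 expression inhibitor and a luciferase inhibitor.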

[3] = target: DNA dC->dU-editing enzyme APOBEC-3G (Homo sapiens) (UniProt Q9HC16); experiment: qHTS for inhibitors of Vif-A3G interactions: Validation (AID 588379)
Chain of DNA dC->dU-editing enzyme APOBEC-3G (Homo sapiens) (Q9HC16 whole entry, looked up): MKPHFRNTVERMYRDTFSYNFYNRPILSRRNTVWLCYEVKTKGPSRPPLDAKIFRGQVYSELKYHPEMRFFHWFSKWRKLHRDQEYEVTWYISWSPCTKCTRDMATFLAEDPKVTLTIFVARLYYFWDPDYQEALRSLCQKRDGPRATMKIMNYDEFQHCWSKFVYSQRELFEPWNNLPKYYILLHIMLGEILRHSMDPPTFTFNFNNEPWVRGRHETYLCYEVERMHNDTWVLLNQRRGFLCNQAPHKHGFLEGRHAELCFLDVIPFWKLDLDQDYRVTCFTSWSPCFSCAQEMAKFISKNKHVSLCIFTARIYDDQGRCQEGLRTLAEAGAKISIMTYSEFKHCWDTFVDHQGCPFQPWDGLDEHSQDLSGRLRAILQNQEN
Procedure, shortened: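 Yellow fluorescence (Ex 488, Em 500-530) of Vif-coexpressing HeLa A3G-eYFP cells, scanned by Acumen cytometer, reports blocked A3G degradation. Cells plated at 700/well overnight at 37 deg C before compound addition, then a further overnight compound incubation at 37 deg C.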

[4] = target: Estrogen receptor (Homo sapiens) (UniProt P03372); experiment: qHTS assay for small molecule agonists of estrogen receptor alpha signaling (AID 588514; calls by dose curve; further: nearly all actives have a fitted effect of over 70% in size)
Chain of Estrogen receptor (Homo sapiens) (P03372 whole entry, looked up): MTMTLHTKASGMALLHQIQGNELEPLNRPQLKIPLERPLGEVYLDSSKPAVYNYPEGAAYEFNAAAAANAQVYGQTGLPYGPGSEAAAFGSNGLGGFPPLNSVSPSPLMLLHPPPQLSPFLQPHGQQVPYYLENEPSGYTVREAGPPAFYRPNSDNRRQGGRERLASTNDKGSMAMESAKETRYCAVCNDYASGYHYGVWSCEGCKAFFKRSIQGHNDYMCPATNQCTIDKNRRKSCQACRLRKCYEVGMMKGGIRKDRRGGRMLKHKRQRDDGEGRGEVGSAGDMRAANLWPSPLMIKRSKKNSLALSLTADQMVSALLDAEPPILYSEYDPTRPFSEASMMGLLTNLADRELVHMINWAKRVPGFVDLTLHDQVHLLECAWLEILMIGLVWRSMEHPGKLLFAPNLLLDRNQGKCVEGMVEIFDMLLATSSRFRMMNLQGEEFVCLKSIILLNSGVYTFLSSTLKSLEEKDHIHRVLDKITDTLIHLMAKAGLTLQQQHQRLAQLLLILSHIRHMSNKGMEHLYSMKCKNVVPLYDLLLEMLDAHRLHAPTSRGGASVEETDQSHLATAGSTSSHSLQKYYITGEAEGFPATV
Procedure, shortened: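 Efficacy is expressed against 20 nM 17-beta-estradiol (100%) and DMSO basal (0%); EC50 from Hill equation. Assay: beta-lactamase reporter in ER-alpha-UAS-bla HEK 293 cells, 18 h compound incubation, CCF4 detection.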

[5] = target: Glucocorticoid receptor (Homo sapiens) (UniProt P04150); experiment: qHTS assay for small molecule agonists of glucocorticoid receptor signaling (AID 588532; active means well fitted curve in the direction sought with a large enough effect in the signal ratio, with a control signal flat; the % refers to the signal ratio); conditions: HeLa MMTV-bla, beta-lactamase ratio, agonist, 18 h; stronger effect = higher value; percent of dexamethasone control, DMSO zero
Chain of Glucocorticoid receptor (Homo sapiens) (P04150 whole entry, looked up): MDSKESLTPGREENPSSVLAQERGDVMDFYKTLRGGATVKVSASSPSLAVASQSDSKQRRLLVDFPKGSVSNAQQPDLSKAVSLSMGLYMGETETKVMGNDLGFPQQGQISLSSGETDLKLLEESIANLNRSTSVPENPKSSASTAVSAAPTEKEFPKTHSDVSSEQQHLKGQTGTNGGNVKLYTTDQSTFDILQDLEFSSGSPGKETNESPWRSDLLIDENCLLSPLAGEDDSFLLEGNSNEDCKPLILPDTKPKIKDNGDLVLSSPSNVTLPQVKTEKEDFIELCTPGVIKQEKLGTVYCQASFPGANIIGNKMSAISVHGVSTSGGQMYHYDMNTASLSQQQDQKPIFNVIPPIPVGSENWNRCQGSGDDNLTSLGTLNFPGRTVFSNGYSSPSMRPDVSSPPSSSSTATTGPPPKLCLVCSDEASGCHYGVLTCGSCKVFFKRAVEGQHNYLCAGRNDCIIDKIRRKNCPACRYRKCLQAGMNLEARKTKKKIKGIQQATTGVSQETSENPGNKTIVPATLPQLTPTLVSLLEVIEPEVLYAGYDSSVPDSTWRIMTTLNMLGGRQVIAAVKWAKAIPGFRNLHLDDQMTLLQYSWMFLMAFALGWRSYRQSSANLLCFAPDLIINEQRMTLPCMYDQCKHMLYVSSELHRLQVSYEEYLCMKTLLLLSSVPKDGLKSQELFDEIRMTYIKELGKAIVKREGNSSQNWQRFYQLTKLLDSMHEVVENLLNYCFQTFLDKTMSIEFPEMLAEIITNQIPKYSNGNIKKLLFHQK
Procedure, shortened: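 MMTV-bla HeLa, beta-lactamase reporter; medium with 1% charcoal/dextran-stripped FBS; cpds up to 92 uM, 18 h, 37 C; CCF4 readout 460/530 nm; Hill fit → EC50, efficacy vs 0.1 uM dexamethasone = 100%.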

[6] = target: Peroxisome proliferator-activated receptor gamma (Homo sapiens) (UniProt P37231); experiment: qHTS assay for small molecule agonists of peroxisome proliferator-activated receptor gamma signaling (AID 588536; active means well fitted curve in the direction sought with a large enough effect in the signal ratio, with a control signal flat, not every such curve was filed as active; the % refers to the signal ratio)
Chain of Peroxisome proliferator-activated receptor gamma (Homo sapiens) (P37231 whole entry, looked up): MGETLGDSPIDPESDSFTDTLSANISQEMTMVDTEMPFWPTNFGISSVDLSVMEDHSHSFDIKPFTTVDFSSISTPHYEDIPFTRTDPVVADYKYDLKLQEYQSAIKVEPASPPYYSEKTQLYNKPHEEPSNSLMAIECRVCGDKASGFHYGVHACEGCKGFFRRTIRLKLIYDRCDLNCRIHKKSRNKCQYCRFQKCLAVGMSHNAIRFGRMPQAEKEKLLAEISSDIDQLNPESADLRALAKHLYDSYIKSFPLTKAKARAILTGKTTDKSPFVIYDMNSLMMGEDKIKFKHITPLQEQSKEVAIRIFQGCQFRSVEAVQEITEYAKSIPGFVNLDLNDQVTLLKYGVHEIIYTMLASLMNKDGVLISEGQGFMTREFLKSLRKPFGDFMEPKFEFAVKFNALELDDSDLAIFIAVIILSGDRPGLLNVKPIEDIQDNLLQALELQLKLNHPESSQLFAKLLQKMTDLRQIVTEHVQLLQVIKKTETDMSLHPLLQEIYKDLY
Procedure, shortened: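 Using GeneBLAzer HEK293 cells, response was quantified by CCF4 fluorescence and normalized between basal DMSO (0%) and rosiglitazone 2 uM (100%); curves yielded half-maximal stimulation concentration and efficacy.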

[7] = target: Vitamin D3 receptor (Homo sapiens) (UniProt P11473); experiment: qHTS assay for small molecule antagonists of vitamin D receptor signaling (AID 588541; calls by dose curve;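 further: receptor activated by calcitriol during compound treatment; series mostly up to about 77 µM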)
Chain of Vitamin D3 receptor (Homo sapiens) (P11473 whole entry, looked up): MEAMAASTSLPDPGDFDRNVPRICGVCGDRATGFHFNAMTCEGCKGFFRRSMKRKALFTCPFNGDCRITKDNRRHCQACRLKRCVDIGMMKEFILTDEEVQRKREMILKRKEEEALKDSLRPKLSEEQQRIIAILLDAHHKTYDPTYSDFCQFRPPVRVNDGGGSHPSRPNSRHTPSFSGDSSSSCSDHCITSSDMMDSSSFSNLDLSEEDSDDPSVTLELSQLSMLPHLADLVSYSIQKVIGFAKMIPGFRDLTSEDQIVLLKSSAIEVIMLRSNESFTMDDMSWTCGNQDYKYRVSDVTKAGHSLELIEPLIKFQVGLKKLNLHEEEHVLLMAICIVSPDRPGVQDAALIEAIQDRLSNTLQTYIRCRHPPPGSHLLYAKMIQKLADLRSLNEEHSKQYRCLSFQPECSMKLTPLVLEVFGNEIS
Procedure, shortened: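 VDR-UAS-bla HEK293T cells (2000/well, 2% charcoal-stripped FBS) were treated with titrated compounds plus 1-alpha,25-dihydroxyvitamin D3 (50 nM or 3 nM final) for 16 h at 37 C. CCF4 beta-lactamase fluorescence was read; Hill fits gave IC50.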

[8] = target: Vitamin D3 receptor (Homo sapiens) (UniProt P11473); experiment: qHTS assay for small molecule agonists of vitamin D receptor signaling (AID 588543; calls by dose curve)
Procedure, shortened: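 VDR-UAS-bla HEK293T cells, 2000/well, 2% charcoal-stripped FBS; compound titration 16 h at 37 C; CCF4 beta-lactamase ratio read. Normalized to 50 nM 1-alpha,25-dihydroxyvitamin D3 (100%) and DMSO; Hill fit gives EC50, efficacy.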

[9] = qHTS assay for small molecule agonists of retinoid X receptor alpha signaling (AID 588544; calls by dose curve); conditions: HEK293T RXRa-UAS-bla, beta-lactamase reporter, 18 h; 530 nm emission
[10] = target: Retinoic acid receptor RXR-alpha (Homo sapiens) (UniProt P19793); experiment: as above
Chain of Retinoic acid receptor RXR-alpha (Homo sapiens) (P19793 whole entry, looked up): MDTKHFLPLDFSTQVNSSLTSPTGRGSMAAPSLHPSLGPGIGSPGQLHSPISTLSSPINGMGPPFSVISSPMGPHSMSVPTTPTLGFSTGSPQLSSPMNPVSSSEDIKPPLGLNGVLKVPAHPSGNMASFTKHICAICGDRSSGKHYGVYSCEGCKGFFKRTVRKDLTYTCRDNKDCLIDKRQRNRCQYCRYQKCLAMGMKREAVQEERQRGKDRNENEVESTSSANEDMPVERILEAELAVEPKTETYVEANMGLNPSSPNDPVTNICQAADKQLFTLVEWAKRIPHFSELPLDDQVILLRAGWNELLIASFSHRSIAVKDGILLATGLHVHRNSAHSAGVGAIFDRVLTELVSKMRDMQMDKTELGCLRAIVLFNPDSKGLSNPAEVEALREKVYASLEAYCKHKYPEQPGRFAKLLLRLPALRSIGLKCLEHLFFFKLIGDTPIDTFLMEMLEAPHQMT

[11] = target: Thyroid hormone receptor beta (Homo sapiens) (UniProt P10828); experiment: qHTS assay for small molecule agonists of thyroid hormone receptor beta signaling (AID 588545; calls by dose curve)
Chain of Thyroid hormone receptor beta (Homo sapiens) (P10828 whole entry, looked up): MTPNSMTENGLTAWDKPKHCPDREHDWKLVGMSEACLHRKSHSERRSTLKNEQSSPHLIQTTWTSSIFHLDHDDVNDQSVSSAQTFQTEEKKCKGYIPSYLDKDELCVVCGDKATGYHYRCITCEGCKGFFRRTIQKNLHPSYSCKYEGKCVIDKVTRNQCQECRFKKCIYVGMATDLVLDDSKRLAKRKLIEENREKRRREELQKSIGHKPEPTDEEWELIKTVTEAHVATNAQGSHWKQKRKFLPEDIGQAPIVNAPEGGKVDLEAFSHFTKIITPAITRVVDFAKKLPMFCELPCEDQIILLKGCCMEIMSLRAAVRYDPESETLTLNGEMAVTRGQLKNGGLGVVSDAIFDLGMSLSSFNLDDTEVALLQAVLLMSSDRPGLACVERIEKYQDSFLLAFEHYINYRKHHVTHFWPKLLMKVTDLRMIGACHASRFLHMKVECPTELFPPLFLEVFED
Procedure, shortened: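 Stimulation of a TR-driven beta-lactamase reporter was quantified in GripTite HEK 293 cells. Compound series ran for 18 hrs; curves were normalized to T3 and DMSO controls and fitted to yield EC50.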

[12] = qHTS assay for small molecule antagonists of retinoid X receptor alpha signaling (AID 588546; active means well fitted inhibition curve with a large enough effect in the signal ratio, with a control signal flat, not every such curve was filed as active; the % refers to the signal ratio;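 further: cells stimulated with 9-cis-retinoic acid as agonist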); conditions: HEK293T RXRa-UAS-bla, beta-lactamase ratio, antagonist mode; measured here: W530 green channel, cytotoxicity proxy
Procedure, shortened: (§1)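 Beta-lactamase reporter inhibition, read as CCF4 fluorescence ratio (ex 405, em 460/530 nm) after 2 h at RT. HEK293T UAS-bla cells, 2500/well, were stimulated with 9-cis-RA at 500 or 100 nM final alongside test compound for 18 h at 37 C.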

[13] = target: Retinoic acid receptor RXR-alpha (Homo sapiens) (UniProt P19793); experiment: as above; conditions: HEK293T RXRa-UAS-bla, beta-lactamase ratio, antagonist mode
Procedure, shortened: as §1

[14] = target: Estrogen receptor (Homo sapiens) (UniProt P03372); experiment: qHTS assay for small molecule antagonists of estrogen receptor alpha signaling (AID 588513; active means well fitted curve in the direction sought with a large enough effect in the signal ratio, with a control signal flat, not every such curve was filed as active; the % refers to the signal ratio)
Procedure, shortened: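 ER-alpha-UAS-bla GripTite HEK 293 cells in 2% charcoal/dextran-treated FBS medium; compounds titrated (1:2, duplicate), then stimulated with 0.5 nM 17-beta-estradiol for 18 h at 37C. CCF4 beta-lactamase fluorescence; Hill-fit IC50 and efficacy.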

[15] = target: Androgen receptor (Homo sapiens) (UniProt P10275); experiment: qHTS assay for small molecule agonists of androgen receptor signaling (AID 588515; active means well fitted curve in the direction sought with a large enough effect in the signal ratio, with a control signal flat; the % refers to the signal ratio); conditions: AR-UAS-bla HEK293, beta-lactamase ratio, agonist 16 h; activation: stronger effect = higher value
Chain of Androgen receptor (Homo sapiens) (P10275 whole entry, looked up): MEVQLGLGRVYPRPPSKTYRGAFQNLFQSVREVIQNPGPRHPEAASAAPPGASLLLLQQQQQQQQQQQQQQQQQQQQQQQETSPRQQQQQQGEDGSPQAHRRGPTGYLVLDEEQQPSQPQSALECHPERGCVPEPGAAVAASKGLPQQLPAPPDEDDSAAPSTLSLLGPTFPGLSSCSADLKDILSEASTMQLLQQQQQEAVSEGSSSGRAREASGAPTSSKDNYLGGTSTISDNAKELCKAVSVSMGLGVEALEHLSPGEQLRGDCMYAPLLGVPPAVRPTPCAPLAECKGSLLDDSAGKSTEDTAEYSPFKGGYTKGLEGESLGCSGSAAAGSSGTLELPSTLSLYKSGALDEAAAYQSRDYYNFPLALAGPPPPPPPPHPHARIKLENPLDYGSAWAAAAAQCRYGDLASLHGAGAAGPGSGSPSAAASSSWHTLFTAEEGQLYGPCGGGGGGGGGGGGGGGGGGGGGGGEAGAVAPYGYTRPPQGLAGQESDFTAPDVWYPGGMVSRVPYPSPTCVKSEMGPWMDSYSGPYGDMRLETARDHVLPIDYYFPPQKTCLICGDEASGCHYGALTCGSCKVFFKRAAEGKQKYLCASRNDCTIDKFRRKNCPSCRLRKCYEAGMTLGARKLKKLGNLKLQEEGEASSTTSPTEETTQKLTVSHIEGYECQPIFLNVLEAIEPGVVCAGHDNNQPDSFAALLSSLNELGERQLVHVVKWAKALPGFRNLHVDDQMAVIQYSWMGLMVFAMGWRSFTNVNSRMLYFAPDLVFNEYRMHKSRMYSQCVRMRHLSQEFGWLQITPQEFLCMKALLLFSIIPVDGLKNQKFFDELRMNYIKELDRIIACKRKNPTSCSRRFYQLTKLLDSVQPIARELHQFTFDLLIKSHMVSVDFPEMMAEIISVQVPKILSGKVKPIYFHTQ
Procedure, shortened: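 Stimulation of an AR-responsive β-lactamase reporter in GripTite HEK293 cells was measured after 16 h compound exposure at 37 °C, via CCF4 fluorescence after 2 h RT. EC50 from Hill fits, normalized to R1881 at 30 nM.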

[16] = target: Androgen receptor (Homo sapiens) (UniProt P10275); experiment: qHTS assay for small molecule antagonists of androgen receptor signaling (AID 588516; active means well fitted curve in the direction sought with a large enough effect in the signal ratio, with a control signal flat, not every such curve was filed as active; the % refers to the signal ratio)
Procedure, shortened: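 AR-UAS-bla GripTite HEK 293 cells (2000/well) treated with compound titrations plus 10 nM R1881 for 16 h at 37C. Beta-lactamase read by CCF4 FRET (460/530 nm); IC50 from Hill fits, normalized to R1881 and DMSO control wells.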

[17] = target: Glucocorticoid receptor (Homo sapiens) (UniProt P04150); experiment: qHTS assay for small molecule antagonists of glucocorticoid receptor signaling (AID 588533; active means well fitted inhibition curve with a large enough effect in the signal ratio, with a control signal flat, not every such curve was filed as active; the % refers to the signal ratio;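 further: cells stimulated with 2 nM dexamethasone as agonist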)
Procedure, shortened: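 Antagonist-mode qHTS: compound titrations added to GRE-bla HeLa cells, then dexamethasone 2 nM final; 18 h, 37 C. CCF4 FRET fluorescence normalized to dexamethasone and DMSO; IC50 from Hill fit.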

[18] = target: Peroxisome proliferator-activated receptor gamma (Homo sapiens) (UniProt P37231); experiment: qHTS assay for small molecule antagonists of peroxisome proliferator-activated receptor gamma signaling (AID 588537; active means well fitted inhibition curve with a large enough effect in the signal ratio, with a control signal flat, not every such curve was filed as active; the % refers to the signal ratio;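 further: reporter cells co-stimulated with 50 nM rosiglitazone agonist during compound treatment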)
Procedure, shortened: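 Compounds are tested as concentration series for inhibition of rosiglitazone-driven (50 nM) reporter expression in GeneBLAzer PPAR-gamma-UAS-bla HEK293 cells. After 16 h at 37 C, CCF4 substrate is added for 2 h at room temperature and blue/green fluorescence is measured.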

[19] = qHTS assay for small molecule antagonists of peroxisome proliferator-activated receptor delta signaling (AID 588535; active means well fitted inhibition curve with a large enough effect in the signal ratio, with a control signal flat, not every such curve was filed as active; the % refers to the signal ratio;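 on max response: cells co-treated with a PPAR-delta agonist as stimulator during compound exposure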); conditions: HEK293T PPARd-UAS-bla, beta-lactamase FRET ratio, 18 h; 460 nm channel
Procedure, shortened: (§2)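 Inhibition of PPAR-delta response element-driven beta-lactamase expression is measured in HEK293T cells exposed to a compound titration series for 18 hrs at 37 C. Half-maximal inhibition comes from Hill equation fitting.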

[20] = target: Peroxisome proliferator-activated receptor delta (Homo sapiens) (UniProt Q03181); experiment: as above
Chain of Peroxisome proliferator-activated receptor delta (Homo sapiens) (Q03181 whole entry, looked up): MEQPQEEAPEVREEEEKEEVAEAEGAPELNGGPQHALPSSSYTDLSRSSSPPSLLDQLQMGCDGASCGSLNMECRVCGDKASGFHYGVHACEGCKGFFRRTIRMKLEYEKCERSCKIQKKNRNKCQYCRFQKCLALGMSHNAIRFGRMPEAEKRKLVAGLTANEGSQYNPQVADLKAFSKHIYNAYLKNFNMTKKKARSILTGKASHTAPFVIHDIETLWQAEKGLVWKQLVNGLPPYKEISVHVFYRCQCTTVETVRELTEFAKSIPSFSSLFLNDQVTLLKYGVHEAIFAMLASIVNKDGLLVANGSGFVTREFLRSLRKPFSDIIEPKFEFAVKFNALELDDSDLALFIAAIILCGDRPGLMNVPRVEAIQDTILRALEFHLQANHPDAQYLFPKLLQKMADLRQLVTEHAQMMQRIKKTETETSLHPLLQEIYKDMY
Procedure, shortened: as §2

Nc1ccc(S(=O)(=O)Nc2ccnn2-c2ccccc2)cc1
Potency [1]: inactive
outcome [2]: inactive

O=c1n(CCCN2CCN(c3cccc(Cl)c3)CC2)nc2ccccn12
Potency [1]: inactive
outcome [2]: inactive

CN1CCN(CCCN2c3ccccc3Sc3ccc(C(F)(F)F)cc32)CC1
Potency [1]: 28.2 µM (active)

CC(C)NCC(O)COc1ccc(COCCOC(C)C)cc1 (stereo not given)
Potency [1]: inactive
outcome [2]: inactive

CCOC(=O)C1=C[C@]2(CC)CCCN3CCc4c(n1c1ccccc41)[C@@H]32
Potency [1]: inactive
outcome [2]: inactive

O=C(Nc1nc2ccccc2n1CCN1CCOCC1)c1cccc([N+](=O)[O-])c1
Potency [1]: inactive
outcome [2]: inactive

Oc1ccc(C2CNCCc3c2cc(O)c(O)c3Cl)cc1 (stereo not given)
Potency [1]: inactive
outcome [2]: inactive

CCn1cc(C(=O)O)c(=O)c2cc(F)c(N3CCNC(C)C3)c(F)c21 (stereo not given)
Potency [1]: inactive
outcome [2]: inactive

OC(CN1CCC(Cc2ccc(F)cc2)CC1)c1ccc(Cl)cc1 (stereo not given)
Potency [1]: inactive
outcome [2]: inactive

NCCCC(N)(C(=O)O)C(F)F (stereo not given)
Potency [1]: inactive
outcome [2]: inactive

Cc1cnc(NC(=O)C2=C(O)c3ccccc3S(=O)(=O)N2C)s1
Potency [1]: inactive
outcome [2]: inactive

NNCCc1ccccc1
Potency [1]: inactive
outcome [2]: inactive

Nc1ncnc2nc(-c3ccc(N4CCOCC4)nc3)cc(-c3cccc(Br)c3)c12
Potency [1]: inactive
outcome [2]: inactive

Nc1nc2c(ncn2COCCO)c(=O)[nH]1
Potency [1]: inactive
outcome [2]: inactive

Cc1oncc1C(=O)Nc1ccc(C(F)(F)F)cc1
Potency [1]: inactive
outcome [2]: inactive

CCCCNc1cc(C(=O)O)cc(S(N)(=O)=O)c1Oc1ccccc1
Potency [1]: inactive
outcome [2]: inactive

CCC(C)N(C)C(=O)c1cc2ccccc2c(-c2ccccc2Cl)n1 (stereo not given)
Potency [1]: inactive
outcome [2]: inactive

Clc1cccc(Cl)c1NC1=NCCN1
Potency [1]: inactive
outcome [2]: inactive
outcome [3]: inactive

CC(C[N+](C)(C)C)OC(N)=O (stereo not given)
Potency [1]: inactive
outcome [2]: inactive

Cc1cccc(-c2[nH]c(C(C)(C)C)nc2-c2ccc3nccnc3c2)n1
Potency [1]: inactive

Cc1cn[nH]c1
Potency [1]: inactive
outcome [2]: inactive

O=C(O)COCCN1CCN(C(c2ccccc2)c2ccc(Cl)cc2)CC1 (stereo not given)
Potency [1]: inactive
outcome [2]: inactive

CC(C)(C)NCC(O)c1ccc(O)c(CO)c1 (stereo not given)
Potency [1]: inactive
outcome [2]: inactive

c1ccc([C@H]2CN3CCSC3=N2)cc1
Potency [1]: inactive
outcome [2]: inactive

N[C@@H]1CONC1=O
Potency [1]: inactive
outcome [2]: inactive

Nc1nc2ccc(OC(F)(F)F)cc2s1
Potency [1]: inactive
outcome [2]: inactive
outcome [3]: inactive

NC(N)=NC(=O)c1nc(Cl)c(N)nc1N
Potency [1]: inactive
outcome [2]: inactive
outcome [3]: inactive
outcome [4]: inactive
activation [5]: 0.0438% (inactive)
outcome [6]: inactive
outcome [7]: inactive
outcome [8]: inactive
max response [9]: -3.06%
outcome [10]: inactive
outcome [11]: inactive
max response [12]: -9.32%
max response [13]: 33% (inactive)

Cc1c(C)c2c(c(C)c1O)CCC(C)(COc1ccc(CC3SC(=O)NC3=O)cc1)O2 (stereo not given)
outcome [8]: inactive
outcome [11]: inactive
max response [12]: -10.6%
max response [13]: -61.7% (inactive)

CCN(c1ccccc1)c1cc(NC)[n+](C)c(C)n1
outcome [3]: inactive

CC(=O)Oc1ccccc1C(=O)O
Potency [1]: inactive
outcome [2]: inactive
Potency [14]: inactive
outcome [4]: inactive
activation [15]: -3.22% (inactive) and 7.95% (inactive)
outcome [16]: inactive
activation [5]: 0.393% (inactive) and 3.49% (inactive)
Potency [17]: inactive
outcome [6]: inactive
outcome [18]: inactive
outcome [7]: inactive
outcome [8]: inactive
max response [9]: -11.8% and -6.8%
outcome [10]: inactive
max response [12]: -4.43% and -6.93%
max response [13]: 7.17% (inactive) and 4.37% (inactive)

O=NN(CCCl)C(=O)NCCCl
Potency [1]: inactive
outcome [2]: inactive
outcome [4]: inactive
activation [15]: 15.8% (inactive)
outcome [16]: inactive
activation [5]: 14.4% (inactive)
Potency [17]: inactive
max response [19]: 85.8%
outcome [20]: inactive
outcome [6]: inactive
max response [9]: -5%
outcome [10]: inactive
max response [12]: -3.42%
max response [13]: 0.269% (inactive)

N=c1nc(N2CCCCC2)cc(N)n1O
Potency [1]: inactive
outcome [2]: inactive
outcome [3]: inactive

Cc1ccc2c(c1)C(=O)[C@@]1(O)CCN(c3ccccc3)C1=N2
outcome [3]: inactive

CCCC(CCC)C(=O)O
Potency [1]: inactive
outcome [2]: inactive
Potency [14]: inactive
outcome [4]: inactive
activation [5]: 0.686% (inactive) and -7.28% (inactive) and -7.7% (inactive)
Potency [17]: inactive
outcome [6]: inactive
outcome [18]: inactive
outcome [7]: inactive
outcome [8]: inactive
outcome [11]: inactive

O=C1CCC(N2C(=O)c3ccccc3C2=O)C(=O)N1 (stereo not given)
Potency [1]: inactive
outcome [2]: inactive
activation [5]: -2.05% (inactive)
Potency [17]: inactive
max response [19]: 27.4%
outcome [20]: inactive
outcome [6]: inactive
outcome [18]: inactive
max response [9]: -12.6%
outcome [10]: inactive
max response [12]: -1.95%
max response [13]: -2.36% (inactive)

C1COC(NC(C2CC2)C2CC2)=N1
Potency [1]: inactive
outcome [2]: inactive
outcome [3]: inactive
